Bioassay records as filed in PubChem BioAssay.
KCC2 mod – modulates chloride dependent transport by human KCC2 | actives 2.2% (n = 190,000) | KCC2 cells, thallium flux FluoZin-2 fluorescence | B-score of Tl+ flux slope (higher = more flux/activation; lower = inhibition) at 10 µM;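 active means thallium flux slope and its plate-corrected score both differing from the plate sample mean at a set confidence after two filtering rounds, in either direction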;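 further: slope of fluorescence scaled to starting intensity during 10 to 20 s after thallium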
INS promoter inh – TRM-6 insulin promoter activity inhibition; TRM-6 cells (human fetal islet line), insulin promoter-eGFP reporter, imaging; reporter expression induced with tamoxifen; inhibition, % at 2 µM; actives 0.9% (n = 130,000); AID 1273;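 active means inhibition above the mean plus 3 SD, with well images judged a real hit on visual review, cut at about 60% in these data, passing the limit was not always enough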
ROMK mod – human ROMK K+ channel modulation, primary screen; P48048; Tet-inducible ROMK, thallium flux fluorescence; actives lie on both sides; B-score at 10 µM; actives 2% (n = 130,000); AID 1918;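 active means signal ratio slope over the read window, or its plate-corrected B-score, at least 3 SD from the plate mean, either direction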;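 further: B-score of the F/F0 ratio slope over 7 to 12 s after thallium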
L major viab – reduces viability of Leishmania major promastigotes; resazurin fluorescence viability; inhibition, % at 10 µM; actives 9% (n = 200,000); in the data active means inhibition above about 50%;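 further: promastigotes grown with compound for 44 hours at 28 °C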
Ins promoter up – MIN6 insulin promoter up-regulation | MIN6 insulin promoter-GFP reporter, high-content imaging; stronger effect = higher value | z-score at 5 µM | actives 0.3% (n = 190,000);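 active means z-score above 3 at 5 µM with at least 500 cells counted in the well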
WT yeast gro inh – growth inhibition of WT yeast, mitochondrial fusion screen; mitochondrial fusion phenotypic screen, WT strain; inhibition, % at 10 µM; actives 2.1% (n = 190,000); AID 1362; in the data active means inhibition above about 58%; tested in S. cerevisiae
* = called active by the depositor; . = no result shown. An excerpt weighted towards active compounds, which were near 12% of everything screened.

SMILES	KCC2 mod	INS promoter inh	ROMK mod	L major viab	Ins promoter up	WT yeast gro inh
CCOC(=O)c1ccc2c(c1)N(CC(=O)N1CCCCC1)C(=O)C(C)(C)O2	-0.077	-300	.	-4	.	-6
CCC(=O)Nc1sc(Cc2ccccc2)c(C)c1C(N)=O	-0.063	67	-1.1	-2	.	74*
O=C(C1=C[C@@H](c2csc3ccccc23)C[C@@H](OCc2ccc(CO)cc2)O1)N1CCN(Cc2ccccc2)CC1	0.43	.	.	51*	-1	94*
Cc1cc(/C=C2/NC(=O)NC2=O)c(C)n1-c1ccc(N2CCOCC2)cc1	1.3	.	1.2	32	1.1	-8
COc1ccccc1NC(=O)COc1cc(C)nc(C(C)C)n1	-0.82	30	-0.032	-3	-0.71	0
CC1=C(C(=O)OCc2ccccc2)C(c2cccnc2)c2c(n(C)c(=O)n(C)c2=O)N1 (centres undefined)	-0.3	-13	.	75*	-0.2	2
CC(CCn1cccn1)NC(=O)c1cc(COc2ccc(F)cc2Cl)on1 (centres undefined)	-2.7	.	0.72	9	-0.47	21
Cc1ccc(C2=N/C(=C\c3c(C)nn(-c4ccccc4)c3N3CCCC3)C(=O)O2)cc1	0.61	-53	-0.62	-2	0.13	23
O=C(Nc1nnc(-c2ccncc2)o1)c1ccccc1	1.2	.	0.13	3	0.64	-13
CCC(=O)N1CCc2cc(S(=O)(=O)NCCN3CCC(C)CC3)ccc21	-2.8	-14	-0.66	54*	-0.78	15
CCOC(=O)N1CCN(c2ccc(F)cc2[N+](=O)[O-])CC1	-0.13	-25	0.022	-9	0.26	9
CC(C)NCC(O)COc1c(F)cc(Br)cc1F (centres undefined)	-0.61	.	-0.044	30	-0.74	9
Oc1ccc(N=Nc2c(O)ccc3ccccc23)cc1	.	-8	.	19	-0.4	98*
O=[N+]([O-])c1cc(Br)cc(/C=N/n2cnnc2)c1O	0.4	-75	-0.071	-4	-0.07	-15
CNc1n[nH]c(=S)s1	0.64	.	.	.	-0.26	.
CC(C)NC(=S)N/N=C/c1ccc(C(C)(C)C)cc1	1.2	17	-0.012	4	-0.32	61*
CSC(=S)N/N=C/c1ccc(N(C)C)cc1	61*	27	2.7*	10	-1	66
CCCC(=O)c1c(C)c2ccccc2n1C	0.44	16	.	-8	3*	-11
CCOCCCNC(=S)Nc1cc(C)cc(C)c1	0.41	-13	1.3	14	0	10
COc1ccc(NC(=O)COC(=O)Cc2ccc(Br)cc2)cc1	-0.75	.	-0.034	-6	0.11	0
S=c1sc2c(N3CCN(Cc4ccccc4)CC3)ncnc2n1-c1ccccc1	.	0	0.2	-2	0.19	3
Cc1cc(Br)ccc1OCCCCN1CCC(C)CC1	0.83	-25	-1.2	100*	0.29	18
COc1ccc(/C=N/NC(=O)c2ccc(CN3c4cccc5cccc(c45)S3(=O)=O)cc2)cc1	0.99	4	.	82*	0.7	-8
Fc1ccccc1Cc1noc(CN2CCN(Cc3ccc4c(c3)OCO4)CC2)n1	.	.	-0.51	84*	-0.22	10
COc1cc(NC(=S)NC(=O)c2ccccc2F)ccc1NC(=O)c1cccs1	1.3	.	0.43	-8	0	8
SMILES	KCC2 mod	INS promoter inh	ROMK mod	L major viab	Ins promoter up	WT yeast gro inh
Cc1cc(Br)cc2c(C(=O)Nc3c(C)n(C)n(-c4ccccc4)c3=O)cc(-c3cccs3)nc12	.	.	.	69*	-0.21	22
Cn1c(/C=N/c2nc3ccccc3[nH]2)nc2ccccc21	-0.25	40	.	100*	-0.77	6
COc1cc(NC(=O)C2CCCN2C(=O)OCc2ccccc2)cc(OC)c1 (centres undefined)	0.19	.	-0.24	-1	0.15	-5
Cc1cc(C(=O)Nc2ccc(N3CCOCC3)c(Cl)c2)c(C)o1	-0.24	.	.	.	-0.52	.
CC(C)N(Cc1ccccc1)C(=S)NCc1ccccc1	0.38	0	-0.15	15	-1.2	34
CC(C)CCNC(=O)CCCOc1cc(=O)n(C)c2ccccc12	-1.5	-41	.	1	-0.7	96*
Cc1ccc(-c2cc(C(F)F)nc(NCC3CCCO3)n2)cc1 (centres undefined)	-0.068	-16	0.26	64*	-1.8	8
Cc1nn(C)c(C)c1NC(=O)c1ccnn1C	1.3	72*	.	4	0.55	-22
COc1ccccc1NC(=S)N(Cc1ccco1)Cc1cc2cc(C)cc(C)c2[nH]c1=O	-0.065	.	.	85*	-0.43	30
COC(=O)[C@H](CC(C)C)NC(=O)Nc1ccc2c(c1)OCCO2	.	-53	0.42	-3	.	3
O=C(CCNc1cccc(Cl)c1)c1ccco1	-0.48	.	.	83*	.	-1
COc1ccc(/C=C2\SC(=O)N(CCNC(=O)C3CCN(S(=O)(=O)c4cccs4)CC3)C2=O)cc1	0.029	-24	-0.037	64*	0.46	-11
CC(=O)NC(NC(=S)Nc1ccc(N=Nc2ccccc2)cc1)C(Cl)(Cl)Cl (centres undefined)	-0.44	32	.	64*	0.67	4
COc1ccc(Nc2nc(N)nc(CSc3nncn3C)n2)cc1	.	77*	.	20	0.44	0
CCCCCCn1c(SCC(=O)Nc2cc(C)on2)nc2ccccc2c1=O	.	.	.	14	-1	-1
O=C(CCCn1c(=S)[nH]c2cc3c(cc2c1=O)OCO3)NCc1ccco1	-0.01	-30	-0.85	17	-0.16	23
